From PubChem BioAssay
The full list was thinned out, with hits kept by preference.
TTR transcr act = TTR transcription activators in neuroblastoma reporter cells, primary screen, cell-based, luminescence, SH-SY5Y, TTR promoter Gaussia luciferase; 100% = recombinant luciferase protein wells; activation, % at 16.7 µM; 92,000 tested, 1.3% active;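 active = activation above the mean of all tested compounds plus 3 SD, cut at about 9.5% in these data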;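 also: cells exposed to compounds for one day before reading; 0% = median of all test compound wells on the plate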
TTR inh HuH7 = TTR promoter reporter inhibitors in hepatoma cells, counter-screen for TTR transcription activator project, cell-based, luminescence, HuH7 hepatoma. shares compounds with TTR transcr act. HuH7 TTR promoter-Gaussia luciferase reporter. inhibition, % at 16.7 µM. 1,100 tested, 4% active;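 active = average inhibition above the solvent-only control wells' mean plus 3 SD, cut at about 15% in these data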;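 also: 0% = cells with DMSO only and 100% = cells with inhibitor control FD; inhibitors lower well luminescence so higher value means more inhibition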
TTR up confirm = TTR transcription activators, retest, confirmation, cell-based, luminescence, SH-SY5Y, triplicate; shares compounds with TTR transcr act; SHSY5Y TTR promoter Gaussia luciferase; 100% = purified Lucia enzyme wells, no cells; activation, % at 16.7 µM; 1,100 tested, under 10 active;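 active = mean activation above a set limit taken from the earlier primary screen, cut at about 11% in these data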;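 also: 0% = DMSO-treated cells and 100% = recombinant Lucia luciferase without cells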
* = called active by the depositor.

SMILES	TTR transcr act	others
COC(=O)c1cnc(Nc2nc(C(N)Cc3ccccc3)cs2)nc1C(F)(F)F (configuration not stated)	0
O=C(CCN1CCOCC1)c1ccccc1	-2
CCO[C@@H]1OC(C(N)=O)=C[C@H](C2CC2)[C@H]1CCCO	2
O=C(NNC(=O)c1cc(F)c(F)cc1Cl)c1ccc(NS(=O)(=O)c2cccs2)cc1	1
COc1ccc(C2CC(c3ccccc3)=NN2C(=O)COC(=O)CNC(=O)c2ccccc2)cc1 (configuration not stated)	3
O=C1CN(C(=O)OCc2ccccc2)c2ccccc2N1	14*	TTR inh HuH7=-10;TTR up confirm=0
CCc1c(C2(O)CCCCC2)[nH]c2cnccc12	13*	TTR inh HuH7=-4;TTR up confirm=0
CCN(C(=O)CSc1nnc(-c2ccc(F)cc2)c2ccccc12)C1CCS(=O)(=O)C1 (configuration not stated)	-1
Cc1cc(N2CCOCC2)nc2ccc(NC(=O)C3CCCCC3)cc12	0
Clc1ccc(CONc2ncnc3nonc23)c(Cl)c1	-2
O=C(CCN1CCOCC1)Nc1cc(C(=O)Nc2ccccc2F)ccc1N1CC2CC(C1)c1cccc(=O)n1C2 (configuration not stated)	0
COC(=O)c1ccc(C2c3c(n[nH]c3C)C(=O)N2c2ccc(C)cc2)cc1 (configuration not stated)	-2
COc1ccc(OC)c(C2CC(=O)NC(SC)=C2C#N)c1 (configuration not stated)	0
CC1=C(C#N)C(NC(=O)c2ccc(C)cc2)(C(F)(F)F)C(=O)N1 (configuration not stated)	2
COc1cc(-c2cc(C(=O)OCC(=O)NC3CC3)c3ccccc3n2)cc(OC)c1OC	-3
O=S(=O)(NCCC1CC1(Cl)Cl)c1ccccc1 (configuration not stated)	0
Cn1cnnc1SCC(=O)Nc1ccccc1	0
CSc1ccccc1NC(=O)CN(C)CC(=O)Nc1ccc(Cl)cc1F	-1
Cc1ccc(C(=O)CC2SC(N)=NC2=O)cc1 (configuration not stated)	20*	TTR inh HuH7=-7;TTR up confirm=3
Cc1c(-c2ccccc2Cl)nc2ccccc2c1C(=O)O	0
CCS(=O)(=O)C(=C1Nc2ccccc2N1)S(=O)(=O)CC	21*	TTR inh HuH7=-13;TTR up confirm=2
COc1ccc(/C=C/C(=O)NC2=NCCS2)cc1OC	-1
O=C(NC1CCN(CC(=O)N(c2ccccc2)c2ccccc2)CC1)c1ccc([N+](=O)[O-])cc1	-3
NC1=NC(=O)C(CC(=O)NCc2ccccc2)S1 (configuration not stated)	6
Cc1ccc(C)c(OCC(=O)O/N=C(\N)c2cccnc2)c1	1
SMILES	TTR transcr act	others
COc1ccc(OC)c(/C=C2\SC(=S)N(C(C(=O)O)c3ccccc3)C2=O)c1 (configuration not stated)	16*	TTR inh HuH7=11;TTR up confirm=-1
CCOc1ccc(/C=N/OCC(=O)Nc2cc(S(=O)(=O)N3CCOCC3)ccc2OC)cc1	1
CCOC(=O)C(Cc1ccc(O)cc1)NC(=O)CNC(=O)C(CC(C)C)NC(=O)OC(C)(C)C (configuration not stated)	30*	TTR inh HuH7=-1;TTR up confirm=-1
Cc1cccc(C)c1OCC(=O)Nc1ccc(S(=O)(=O)Nc2ccccn2)cc1	17*	TTR inh HuH7=-4;TTR up confirm=0
CN1CCN(C(=S)Nc2ccc(S(N)(=O)=O)cc2)CC1	11*	TTR inh HuH7=-9;TTR up confirm=0
CCc1ccc(-n2c(CSc3nnnn3-c3ccccc3)nc3ccccc3c2=O)cc1	-2
C=CCn1c(=O)c2c(nc3n2CC(C)CN3Cc2ccccc2)n(C)c1=O (configuration not stated)	11*	TTR inh HuH7=16*;TTR up confirm=-1
O=C(NCCCCNC(=O)c1cccs1)c1cccs1	1
O=C(NCCc1ccccc1)c1ccccc1[N+](=O)[O-]	1
Cc1cc(C)c(C#N)c(SCC(=O)N2CCN(Cc3ccccc3)CC2)n1	-3
CCN1C(=O)[C@H]2[C@@H](c3ccc(OC)cc3)N[C@]3(CCCN(Cc4ccco4)C3=O)[C@H]2C1=O	4
COc1ccc(OC)c(S(=O)(=O)N2CCN(C(=O)NC3CCCCC3)CC2)c1	-1
O=C(NCCCNC(=O)c1cnccn1)c1ccc(Cl)cc1	4
COc1ccc(OC(=O)c2cnc3n(c2=O)CCS3)cc1	0
COc1ccc(Cl)cc1NC(=O)CN(C)C(C)C(=O)NCC1CCCCC1 (configuration not stated)	-1
O=[N+]([O-])c1nn(-c2ccccc2)[n+]([O-])c1N1CCN(c2ccccc2)CC1	1
O=C(N/N=C/c1cccc(O)c1)c1ccc(NC(=O)c2cccc([N+](=O)[O-])c2)cc1	-2
CC(C)NC(=O)N(C)C[C@H]1Oc2ccc(NC(=O)Cn3cnnn3)cc2C(=O)N([C@H](C)CO)C[C@@H]1C	0
C[C@H]1CN([C@@H](C)CO)S(=O)(=O)c2ccc(Br)cc2O[C@H]1CN(C)C(=O)Cc1ccccc1	2
Cc1ccc(CCNC(=O)CCS(=O)(=O)c2ccc3c(c2)oc(=O)n3C)cc1	1
CN(C)/C=C(\C=O)c1cccc(Cl)c1	2
COC(=O)c1cc2n(n1)CCN(Cc1cccc(OC)c1)C2=O	-2
O=C(NCc1ccco1)C1CCN(c2ccc(N3CCOCC3)nn2)CC1	3
CC(C)(O)C#Cc1ccc(C(=O)NCCc2ccc(S(N)(=O)=O)cc2)cc1	-1
CCOc1ccc(CC(=O)NNC(=S)Nc2ccc(OC)c(OC)c2)cc1	-2
SMILES	TTR transcr act	others
Cc1cc(=O)[nH]c(-c2ccc(Cl)cc2)n1	-1
Cc1occc1-c1nnc(SCC(=O)N2CCN(c3ccc(F)cc3)CC2)n1C	0
CCN1CCN(S(=O)(=O)c2cccc3nsnc23)CC1	5
COc1ccc(CNCC(O)COc2ccc(C)cc2[N+](=O)[O-])cc1 (configuration not stated)	2
CC(=O)Nc1nc(-c2ccc(Cl)cc2)nc(C)c1C(C)=O	36*	TTR inh HuH7=-6;TTR up confirm=0
COc1cccc(CCC(=O)N2CCC(n3nccc3NC(=O)C3CCOC3)CC2)c1 (configuration not stated)	1
c1ccc(CCNc2ccc3c(c2)Cc2ccccc2-3)nc1	1
COc1ccc([C@@H]2CC=C(C(=O)O)[C@H](c3ccccc3F)N2S(=O)(=O)c2ccccc2C)cc1	14*	TTR inh HuH7=16*;TTR up confirm=-1
O=C(CCN1C(=O)c2ccccc2C1=O)Nc1nc2ccccc2s1	-1
O=C(NCCN1CCCC1)c1ccccc1Cl	0
Cc1cc2nc(-c3ccccc3)c(CC3CCCCC3)n2c(C)c1Br	22*	TTR inh HuH7=-8;TTR up confirm=1
O=C(NCc1ccc(F)c(F)c1)C1CCC(=O)N(CCc2ccccc2)C1 (configuration not stated)	1
CC(C)CCN1CCC[C@]2(N[C@H](c3ccccc3)[C@@H]3C(=O)N(Cc4ccccc4)C(=O)[C@@H]32)C1=O	2
CC(NC(=O)NC1CCCCC1)c1ccccc1 (configuration not stated)	0
Cn1c(-c2cccc([N+](=O)[O-])c2)cnc1NCc1cccc([N+](=O)[O-])c1	0
